Compounds with a hit are over-represented: about 2.6% of the library has one in this group of screens.
EWS-Fli block: EWS/Fli-driven NR0B1 reporter inhibitors, primary screen, A673 cells, NR0B1 luciferase, luminescence, MLPCN library; viability-normalised; AID 651661, 2012; inhibition, % at 12.6 µM; 0.67% of 350,000 active;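 active means mean inhibition of at least 50% after viability correction, with every replicate also passing that limit; inconclusive means mean reaches 50% but only one of two replicates passes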;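 further: firefly luciferase signal divided by Alamar Blue viability fluorescence both relative to DMSO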
EBV LMP1 NFkB: EBV LMP1-driven NF-kappaB luciferase reporter inhibitors, primary screen, cell-based, luminescence, single point; 0.69% of 350,000 active; inhibition, % at 12.5 µM; LMP1-induced NF-kappaB luciferase reporter cells; in the data active means inhibition above about 41%; inconclusive means no clear call, values can overlap the other calls;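 further: 0% = neutral control wells and 100% = reference inhibitor control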
TWEAK-Fn14 inh: inhibitors of TWEAK-Fn14 signaling, primary screen, luciferase reporter cells, uHTS; TWEAK-stimulated Fn14 reporter cells, luciferase luminescence, 8 h; inhibition, % at 10 µM; 2% of 360,000 active; in the data active means inhibition above about 50%
TROY NFkB inh: inhibitors of TROY-driven NF-kB signaling, primary screen, Q293 LMP1-TROYcd cells, NF-kB luciferase, uHTS; inhibition, % at 10 µM; Q293 LMP1-TROYcd NF-kB luciferase reporter, 4 h; 0.98% of 360,000 active; AID 1347056, 2019;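 active means compounds whose plate-normalised and pattern-corrected inhibition of the luciferase reporter signal at the single screening dose is 50% or more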
LGR2 inh: inhibitors of bursicon-induced LGR2 CRE-luciferase signal, primary screen, cell-based, HEK293, CRE-luciferase reporter, bursicon stimulation | bursicon-stimulated, 4 h | Drosophila bursicon receptor LGR2 (rickets) | 0.35% of 380,000 active | inhibition, % at 9.99 µM;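 active means drop in luminescence signal, shown as inhibition above about 50% in the replicate tests, limit read from the data, passing the limit was not always enough; inconclusive means probably only some replicates passing the limit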;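 further: agonist challenge used bursicon conditioned medium at about half maximal strength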
* = called active by the depositor; ? = inconclusive; · = no result shown.

SMILES | EWS-Fli block | EBV LMP1 NFkB | TWEAK-Fn14 inh | TROY NFkB inh | LGR2 inh
Cc1ccc(-c2nn(-c3ccccc3)cc2/C=C/C(=O)OCC(=O)NC2CC2)o1 | -2 | 8 | 26 | 56* | 43
O=C(Nc1ccc([N+](=O)[O-])cc1)Nc1nc(-c2ccc(Cl)s2)cs1 | 41 | 55* | 67* | 54* | 49
CC(C)NC(=O)N(C)C[C@H]1Oc2ccc(NC(=O)Nc3ccc(C(F)(F)F)cc3)cc2CC(=O)N([C@H](C)CO)C[C@H]1C | 7 | · | · | · | -1
CCOC(=O)c1sc2nc(C)nc(NCc3ccccc3)c2c1C | 6 | 52* | -11 | 16 | -2
CO[C@H]1CN(C)C(=O)c2ccc(NC(=O)NC(C)C)cc2OC[C@@H](C)N(CC2CC2)C[C@H]1C | 9 | · | · | · | 4
COc1ccc2[nH]c3nc(SC(C)C)nnc3c2c1 | · | 13 | 92* | 54* | ·
O=C(C[C@@H]1C=C[C@H](NC(=O)c2ccccc2)[C@H](CO)O1)NCc1ccncn1 | -4 | · | · | · | -15
CCCCC(CC)CN=C(N)NC(N)=NCCCCCCN=C(N)NC(N)=NCC(CC)CCCC (configuration not stated) | · | 12 | 105* | 71* | ·
COc1ccc(Oc2c(C=O)c3ccccc3n2C)cc1 | · | 2 | 40 | 13 | ·
Cc1ccc(CCNC(=O)c2cccc(N3CCCC3=O)c2)cc1 | · | -18 | -22 | -29 | ·
COc1ccc(COc2cc(-c3cccc(OC)c3)nc3ccc(NC(=O)c4ccc(OC)cc4)cc23)cc1 | 48 | 3 | -41 | 14 | -6
CCC(=O)N(C)C[C@@H]1Oc2cc(C#CCC(C)C)ccc2S(=O)(=O)N([C@H](C)CO)C[C@@H]1C | 10 | · | · | · | -3
CCCC(=O)Nc1ccc2c(c1)C(=O)N(C)C[C@@H](OC)[C@@H](C)CN(C(=O)CC1CC1)[C@H](C)CO2 | 0 | · | · | · | 2
N#C/C(=N\Nc1ccc(S(=O)(=O)N2CCOCC2)cc1)C(N)=S | 4 | 5 | 32 | 12 | -4
O=C(/C(=C/O)N=Nc1ccccc1Cl)c1ccccc1 | -2 | 16 | 58* | 52* | -13
Cc1ccccc1NC1=C/C(=N\S(=O)(=O)c2ccc(C(=O)O)cc2)c2ccccc2C1=O | -21 | -13 | 93* | 42 | -5
Cc1cccc(NC(=O)Nc2ccc(Oc3c(F)c(F)c(F)c(F)c3F)cc2)c1 | 30 | -32 | -5 | -1 | 6
Cc1ccc(SC2=C(Sc3ccc(C)cc3)C(=O)c3ccccc3C2=O)cc1 | 41 | -7 | 47 | 60* | -91
C[C@H]1CCCCO[C@@H](CN(C)C(=O)Nc2cccc3ccccc23)[C@@H](C)CN([C@@H](C)CO)C(=O)c2cc(NS(C)(=O)=O)ccc2O1 | 9 | · | · | · | 16
CCCN1C=CC(=C2C(=O)c3ccccc3C2=O)C=C1 | · | 87* | 71* | 73* | ·
COc1ccc(NC(=O)N[C@@H]2C=C[C@@H](CC(=O)NC3CCC3)O[C@H]2CO)cc1 | 0 | · | · | · | 2
COc1cc(CNc2ccc3c(c2)CCC3)cc(OC)c1O | · | 3 | 37 | 10 | 19
O=C(C1CCN(c2ncnc3c2nc2n3CCCCC2)CC1)N1CCN(c2ccccc2F)CC1 | 7 | 4 | -5 | 9 | -7
O=C1OC(c2ccc(O)cc2)(c2ccccc2O)c2ccccc21 (configuration not stated) | 8 | -3 | -10 | 10 | 6
COc1ccccc1/C=C/C(=O)/C=C/c1ccccc1O | 43 | -13 | 88* | -16 | -22
SMILES | EWS-Fli block | EBV LMP1 NFkB | TWEAK-Fn14 inh | TROY NFkB inh | LGR2 inh
O=C(O)c1ccccc1Nc1cccc(OCc2ccc3ccccc3n2)c1 | -14 | 82* | 14 | 24 | -39
NC(=O)COC(=O)c1c2c(nc3ccccc13)CCCCC2 | 8 | -1 | 5 | 55* | -9
CCOC(=O)c1cnc(SC)nc1Oc1cccc(NS(=O)(=O)c2ccccc2)c1 | · | -3 | 55* | -10 | ·
CCOc1ccc(CCNC(=O)CCn2ccc3cc(S(=O)(=O)N4CCCC4)ccc32)cc1 | 6 | 72* | 3 | 0 | 4
O=C(C[C@@H]1CC[C@H](NC(=O)c2cccc(F)c2)[C@@H](CO)O1)NCc1ccc(Oc2ccccc2)cc1 | 5 | · | · | · | -6
C[C@H]1CN([C@@H](C)CO)C(=O)c2cc(NC(=O)NC3CCCCC3)ccc2O[C@@H]1CN(C)Cc1ccc(C(F)(F)F)cc1 | -5 | · | · | · | 8
CC(C)(C)C(=O)Cn1ncc(Br)c(Br)c1=O | 28 | 61* | 79* | 53* | 103*
CCC(=O)Nc1ccc2c(c1)OC[C@H](C)N(Cc1ccccc1C(=O)O)C[C@@H](C)[C@H](OC)CN(C)C2=O | -1 | · | · | · | 3
COc1ccccc1NC(=O)N[C@H]1CC[C@@H](CCNS(=O)(=O)c2ccc(F)cc2)O[C@H]1CO | -3 | · | · | · | 12
CCCNC(=O)Nc1ccc2c(c1)OC[C@H](C)N(Cc1ccncc1)C[C@H](C)[C@@H](OC)CN(C)C2=O | 3 | · | · | · | 5
Cc1c(C(C)(C)C)sc(=NC(=O)c2ccccc2O)n1C | -35 | -46 | 47 | 56* | -87
CCCNC(=O)Nc1ccc2c(c1)OC[C@H](C)N(C(=O)C1CCCCC1)C[C@H](C)[C@H](OC)CN(C)C2=O | -3 | · | · | · | -1
COc1cc(-c2onc3ccc(Br)cc23)cc(OC)c1OC | 56* | 13 | -6 | -9 | 18
CCCCN(CC)Cc1ccc(CNC(=S)Nc2c(C)cc(C)cc2C)o1 | 3 | 5 | 5 | -4 | 11
Oc1c(N=Nc2nn[nH]n2)ccc2ccccc12 | -24 | · | 52* | 24 | -13
Cc1nc2ccc(NC(=O)c3ccc(Cl)c(S(=O)(=O)N(C)c4ccccc4)c3)cc2s1 | · | 23 | 96* | 56* | 7
COc1ccc(OC)c(S(=O)(=O)Nc2cc3c4c(c2)C(C)C(=O)N4CCC3)c1 (configuration not stated) | 7 | -10 | -8 | 57* | -19
O=C(/C=C/c1cccs1)NC(=S)NNC(=O)c1ccccc1O | 52* | -6 | 48 | 38 | 14
CCN1CCN(Cc2ccc(NC(=O)Nc3ccccc3)cc2)CC1 | · | 13 | 60* | 53* | ·
CCCC(=O)Nc1ccc(C(=O)n2nnc3ccccc32)cc1 | · | 8 | 7 | -3 | ·
C=CCC[C@@H](Cc1ccc(F)cc1)C(=O)OC[C@H](Cc1c[nH]c2ccccc12)NC(=O)[C@H](CC=C)CC(=O)N(CCO)Cc1ccccc1 | 9 | 18 | 60* | 17 | 35

High-throughput results deposited in PubChem BioAssay by several laboratories.
